These results are taken from PubChem BioAssay (NCI).

Where “and” joins values, the source holds several entries; their conditions need not be identical. Equal values may be shown once. About 83,000 compounds went through this panel and 20% of them were active in at least one assay; those are over-represented in the sample as a whole.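 For each line, cells grew in 96-well plates with the test compound present at a single concentration for 48 hours.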 A number with no mark means an inactive call. Calls of active or inactive are those of the source. Rule for the calls: active = growth percent below 10; inactive = the rest.

This assay relates to MDA-MB-468 breast. In words: NCI-60 one-dose screen, 48 h (100 = growth as untreated, 0 = no growth, -100 = all killed). Conditions: 10 µM unless noted.
Turning to `FC(F)(F)Sc1ccc(/C=C/c2cc(/C=C/c3ccc(SC(F)(F)F)cc3)n(-c3ccccc3)n2)cc1`, the growth was 95.8%.

Consider `CCC(c1ccc(OC)cc1)C(CC)c1ccc(O)c(CN2CCCC2)c1` (stereo not given), for which the growth was -45% (active). With `C=CCn1c(SCC(=O)Nc2ccc(/C(C)=N\O)cc2)nnc1-c1cc(-c2ccc(Cl)cc2)nc2ccccc12` the figure was 42.7%.

In the case of `Cc1[nH]c(C(=O)Nc2ccccc2OC2CCNC2)c(Cl)c1Cl` (stereo not given), the growth is 53.8%. For the compound `C=C1C(=O)O[C@H]2[C@H]1CC/C(Cn1cc(-c3ccc(N)cc3)nn1)=C\CC[C@@]1(C)O[C@@H]21`, the growth was -44.8% (active). As for `CC(NNC(C)c1ccccc1)c1ccccc1` (stereo not given), the figure is 104%.

For `Cc1ccn2c3c(c(C(=O)O)c2c1)C(=O)c1ccccc1C3=O`, the growth was 84.7%. With `O=[N+]([O-])C1=C(c2ccccc2)SC=C(c2ccccc2)S1` the figure was 72.7%; with `O/N=C(/c1ccccc1)c1ccc2c3c(cccc13)CC2`, 57.5% and 59.8%.

Regarding `CC(C)Nc1cc(-c2c[nH]c(C(=O)N[C@H](CO)c3cccc(Cl)c3)c2)c(Cl)cn1`, the growth is 43.6%. As for `Cn1ccnc1C(=O)C(=O)Nc1ccc(CC(=O)Nc2ccccc2)cc1`, the figure is 109%; as for `O=C1/C(=C/c2ccc(Cl)cc2)COc2ccc(O)cc21`, 85.1%. Turning to `FC(F)(F)c1ccc(-c2cnc(-n3cc(COCCN4CCCCC4)nn3)nc2NC2CCCCCC2)cc1`, the growth was 16.1%. Regarding `Cn1c2ccccc2c2c3c(c4c5cc(Br)ccc5n(C)c4c21)C(=O)N(O)C3=O`, the growth is -0.278% (active). With `O=C1CCc2c(sc3[nH]c(=S)n(Cc4ccccc4)c(=O)c23)C1` the figure was -3.67% (active); with `O=Cc1c(OCc2cnnn2CC(=O)Nc2ccc(Br)cc2)ccc2ccccc12`, 95.6%.

Consider `NC(=S)n1c(=O)n(-c2cccc(C(F)(F)F)c2)c(=O)c2cc(-c3ccc(F)cc3F)ccc21`, for which the growth is 1.23% (active).

For `Cc1ccc(Nc2oc(-c3ccccc3)nc2[P+](c2ccccc2)(c2ccccc2)c2ccccc2)cc1`, the growth was -77.1% (active). On to `COc1cc(-c2c(C#N)c(-c3cccs3)nc3c2c(-c2ccccc2)nn3-c2ccccc2)ccc1O`, for which the growth was 95.4%.

Regarding `O=C(CSc1nc2ccccc2c(=O)n1-c1ccc(S(=O)(=O)Nc2ccc(Cl)nn2)cc1)Nc1ccc(S(=O)(=O)Nc2ccc(Cl)nn2)cc1`, the growth is 94.9%. For `COC(=O)c1cc(-c2ccccc2)[nH]c1N/N=C/c1c(Cl)cccc1Cl`, the growth was -7.8% (active). On to `CC[C@@H](C)[C@H](NC(=O)Cn1cc(CNC(=O)[C@@H](NC(=O)OCc2ccccc2)C(C)C)nn1)C(=O)O`, for which the growth is 98.5%.

Regarding `C/C=C/C(=O)OCCCCCCCCCCCC`, the growth is 96.9%. As for `CCN(CC)S(=O)(=O)c1ccc(NC(=O)CSc2nnc(C)n2-c2ccccc2)cc1`, the figure is 90.6%.

As to `O=C(CSc1nnc2sc(Nc3cccc(Cl)c3)nn12)c1ccc(F)cc1`, the growth is 89.5%.

Turning to `Cc1cc(C)cc(NCCC#N)c1`, the growth is 107%. With `O=C(NS(=O)(=O)c1ccccc1)n1cc(-c2ccncc2)c(-c2ccc(Cl)c(O)c2)n1` the figure was 96.5%. On to `O=C(/C=C(O)/C=C/c1ccc(SC(F)(F)F)cc1)/C=C/c1ccc(SC(F)(F)F)cc1`, for which the growth is 100%. With `COc1cc(C(=O)NC(=S)Nc2ccc3ccccc3c2)cc(OC)c1OC` the figure was 95.5%. As for `COc1ccc(OC)c(-c2c(C#N)c(-c3cccs3)nc3c2c(-c2ccccc2)nn3-c2ccccc2)c1`, the figure is 104%. With `Cn1cc(-c2csc(-c3cn(C(=O)OC(C)(C)C)c4ccc(Br)cc34)n2)c2ccnc(Cl)c21` the figure was 5.4% (active); with `Cc1cc(Oc2ccccc2)ccc1Nc1ncnc2ccc(-c3cnc(Cl)c(NS(C)(=O)=O)c3)cc12`, -18.9% (active); with `CC(C)C1(C(C)C)NC(=O)NC1=O`, 101%. On to `COc1cc(C(=O)/C=C/c2cc(-c3cc(OC)c(OC)c(OC)c3)n[nH]2)cc(OC)c1OC`, for which the growth was -79% (active). As for `COc1ccc(-c2nc(SCC(=O)Nc3nc(-c4ccccc4)cs3)[nH]c(=O)c2C#N)cc1`, the figure is 84.2%; as for `CSc1nc2[nH]ncc2c(=O)[nH]1`, 92.6%. With `OCCN(CCO)C(=S)S` the figure was 102%. With `CC(C)N1CCN(c2ccc(OC[C@H]3CO[C@](Cn4cncn4)(c4ccc(Cl)cc4Cl)O3)cc2)CC1` the figure was 78.9%. Regarding `CS(=O)(CCCCN=C=S)=NC(=O)c1c(F)c(F)c(F)c(F)c1F` (stereo not given), the growth is 72.6%.

With `O=C(Nc1ccncc1)C(=O)c1cn(S(=O)(=O)c2ccc(Cl)cc2)c2ccccc12`, the growth was 19.7%.
